Only some compounds are listed: those with a hit (about 8% of all), similar ones and a draw of the others.
Gal4-VP16 FLuc: inhibits Gal4-VP16 luciferase reporter, ROR gamma counter-screen. hit rate 3.5% among 310,000. Drosophila S2 Gal4-VP16 UAS-luciferase, luminescence, 20 h. Potency, µM (doses to about 53.6 µM), for the others: at the highest dose activity, negative = inhibition, actives largely listed as inhibitors;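 note: Gal4-VP16 expression switched on by copper sulfate through the metallothionein promoter; potency is the fitted concentration of half-maximal effect; nearly all actives have a fitted effect of over 50% in size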
TSHR antagonist: antagonists of human thyroid stimulating hormone receptor. activity change, negative = inhibition, % at 11.5 µM. P16473. TSHR-expressing cells, TSH-stimulated cAMP HTRF, 2 h; hits give low values. AID 504810. hit rate 0.2% among 330,000;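 active = activity change below a set negative limit, meaning inhibition stronger than a set level, cut at about -70% in these data; inconclusive = activity change between two set negative limits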
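Antagonism was scored as loss of TSH-driven cAMP in TSHR cells, stimulated with 4nM TSH (EC80) for 2 hours at 37 deg C and detected by homogeneous HTRF competition immunoassay.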
ELG1 repair inh: ELG1-dependent DNA repair inhibition; hit rate 2.3% among 330,000; Potency, µM (titrated, usually from 46.1 µM), for the others: at the top dose activity change, negative = inhibition, usual class: inhibitors; AID 504467; HEK293T ELG1-luciferase reporter, luminescence, 16 h; DNA damage induced by 5-fluorouridine; note: potency is the fitted concentration of half-maximal effect; nearly all actives have a fitted effect of over 55% in size
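Cells (2,000 per well) received 5-fluorouridine plus test compound or DMSO and were incubated 16 hr at 37 °C, 5% CO2. Luciferase activity was read by luminescence 30 min after ONE-Glo addition; signal suppression marked inhibition of damage-induced ELG1 function.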
RORg inh: inhibitors of mouse ROR gamma transcriptional activity; Drosophila S2 Gal4-RORgamma UAS-luciferase reporter, 20 h; Potency, µM (highest dose often 53.6 µM), for inactives: at the top dose activity change, negative = inhibition, actives largely listed as inhibitors; hit rate 5.4% among 310,000; AID 2551; note: potency is the fitted concentration of half-maximal effect; nearly all actives have a fitted effect of over 60% in size
Target sequence (P51450 whole entry, looked up, the tested form may be a part): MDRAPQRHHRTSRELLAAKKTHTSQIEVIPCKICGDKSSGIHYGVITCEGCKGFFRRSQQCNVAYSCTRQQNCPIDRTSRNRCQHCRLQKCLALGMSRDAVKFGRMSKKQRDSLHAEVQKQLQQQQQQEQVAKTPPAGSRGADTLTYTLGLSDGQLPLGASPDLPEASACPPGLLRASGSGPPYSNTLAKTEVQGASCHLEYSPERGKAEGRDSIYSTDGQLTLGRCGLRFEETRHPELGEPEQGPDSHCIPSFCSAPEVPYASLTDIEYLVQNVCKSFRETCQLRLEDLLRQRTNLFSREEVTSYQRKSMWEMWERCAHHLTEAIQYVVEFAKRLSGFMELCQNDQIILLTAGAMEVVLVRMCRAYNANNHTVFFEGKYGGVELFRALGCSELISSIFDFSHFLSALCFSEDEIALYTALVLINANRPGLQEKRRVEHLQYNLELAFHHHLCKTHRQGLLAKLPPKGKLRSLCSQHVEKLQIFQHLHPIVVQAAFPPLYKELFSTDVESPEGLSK
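Drosophila Schneider cells stably carrying a metallothionein-driven Gal4 DBD–ROR gamma fusion and a UAS-Photinus luciferase reporter were exposed to compound for 1 hr, then induced with copper sulfate (700 uM final) for 20 hr at ambient temperature before luminescence reading.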
FBPA coupling cs: inhibits coupling enzyme system, counter-screen for aldolase hits; coupling enzyme system counterscreen, AmpLite Red fluorescence; activity change, negative = inhibition, % at 58.2 µM, hits read low; hit rate 0.67% among 290,000; in the data active = activity change below about -30%
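Compounds tested against the coupling enzymes alone at 57.5 uM final; readout was AmpLite Red fluorescence (525/598 nm) after 20 min at RT.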
* = called active by the depositor; ? = inconclusive; . = no result given; [ ] = another dose, or the depositor's remark. Unless noted, calls come from the whole dose curve; as a rule, active = well fitted curve in the direction sought with a large enough effect; inconclusive = small, poorly fitted or top-dose-only effect, or another doubt; inactive = no such curve, though single readings can be large; an effect the other way counts as inactive or inconclusive. % is set by controls: 0 for no effect and ±100 for the full control effect.

SMILES | Gal4-VP16 FLuc | TSHR antagonist | ELG1 repair inh | RORg inh | FBPA coupling cs
COc1ccc(S(=O)(=O)N2CCCC2=O)cc1N(C)S(C)(=O)=O | 11% | -16 | 4% | ? | 1
O=C(NCCN1CCN(C(=O)c2c(F)cccc2F)CC1)C(=O)Nc1ccc(Cl)cc1 | . | -10 | 7.3µM* | . | 0
O=C(COC(=O)C1CCC1)NCc1ccccc1Cl | -6% | -13 | -1% | -5% | -1
O=C(NC(=S)NCCc1ccccc1)c1ccccc1 | ? | -13 | ? | 5.6µM* | 2
O=[N+]([O-])c1ccc(-c2nc(-c3ccc(F)cc3)c(-c3ccncc3)[nH]2)cc1 | -17% | 7 | . | -26% | -1
C[C@@H]1CCC[C@H](C)N1 | -3%[17 µM] | . | . | 9%[16.9 µM] | 4
COc1cc(NS(=O)(=O)c2ccc(C)cc2C)cc(OC)c1OC | ? | -87* | 10µM* | ? | -15
CCOC(=O)N1CCN(C(=O)c2oc3ccc(S(=O)(=O)N(CC)CC)cc3c2C)CC1 | -3% | 9 | 12µM* | -14% | 0
O=C(/C=C/c1cccs1)c1ccc(N2CCOCC2)cc1 | 14µM* | -15 | ? | 7.9µM* | 0
OC(c1ccccc1)(c1ccccc1)C1CCN(C(=S)NC2CCCC2)CC1 | 18%[10 µM] | -8 | -12% | 20µM* | 4
CCCCCn1c(=O)c2ccccc2n2c(=S)[nH]nc12 | ? | -12 | -7% | 7.1µM* | 7
Cc1cc(=O)oc2ccc(OCc3ccccc3)cc12 | 1% | -118* | ? | 2% | -1
COc1cc(O)cc(O)c1C(=O)/C=C/c1ccccc1 | -11% | -9 | -5% | ? | 2
O=C(c1cnccn1)N1CCC2(CC1)CN(Cc1ccccc1)C2 | -4% | . | . | 6% | 2
CCOc1ccc(NC(=S)Nc2ccccc2C2(C)CC2)cc1 | ? | 1 | ? | 7.9µM* | 3
Cc1ccn2c(NC3CCCCC3)c(C)nc2c1 | ? | 0 | -8% | 13µM* | 4
Cc1cccc(C(=O)NC2CC3CCCC(C2)N3S(=O)(=O)c2ccccc2)c1 (stereo not given) | 2% | -12 | 23µM* | -1% | 0
COC(=O)C1=C(C(=O)OC)[C@@H]2N(C)c3ccc(OC)cc3[C@@]23C[C@@H](C(=O)OC)N(C(=O)c2cccs2)C3=N1 | 0% | 7 | -27% | 9% | -7
S=c1[nH]nc(COc2ccc(Cl)cc2)n1-c1ccc(Cl)cc1 | ? | -20 | -9% | 5.6µM* | 10
Cc1cccc(C)c1NC(=S)N(CCN(C)C)C(C)c1ccccn1 (stereo not given) | 1% | -4 | 0% | -43% | 2
O=C(NCc1ccccc1)c1onc(CSc2ccc(Cl)cc2)c1C(=O)NCC1CC1 | . | -10 | 6% | . | .
Cc1cccc([N+](=O)[O-])c1NC(=O)COC(=O)c1nc2nccc(C)n2n1 | . | 17 | 14% | . | .
CCOc1ccc(NC(=O)c2ccccc2NC(=O)c2cccnc2)cc1 | 10% | 1 | -8% | 2% | -1
COc1ccc(-c2n[nH]c(=S)n2/N=C/C=C\c2ccccc2OC)cc1 | ? | 3 | ? | 3.5µM* | 0
CN(/N=C/c1cccc(Br)c1)C1=NS(=O)(=O)c2ccccc21 | -3% | -5 | ? | 17% | 0
SMILES | Gal4-VP16 FLuc | TSHR antagonist | ELG1 repair inh | RORg inh | FBPA coupling cs
CC(Nc1nc(-c2cccc(Br)c2)cs1)c1nc2cc(Cl)c(N3CCCCC3)cc2n1CCOCCO (stereo not given) | -21% | -10 | ? | -34% | -1
COc1ccc(C(=O)NC(CCSC)C(=O)N2CCCCCC2)cc1 (stereo not given) | 25% | 13 | -7% | 9% | 1
O=C(CCl)N(C/C=C/c1ccccc1)c1ccc2c(c1)OCCO2 | ? | 5 | ? | 13µM* | -17
CCc1cc(C(=O)NNC(=O)CCN2CCN(c3ccccc3)CC2)sc1C | -4% | -15 | 0% | -9% | .
N#Cc1cccc(NC(=O)N2CCC3(CC2)CCN(C(=O)c2cccc(F)c2)CC3)c1 | 8% | . | . | 23% | 5
Fc1ccc(Nc2nnc(C(F)(F)F)s2)cc1Cl | ? | -21 | ? | -93% | 1
S=c1[nH]nc(-c2ccccc2)n1/N=C/c1cccc(Cl)c1 | 4.5µM* | -7 | -2% | 5.6µM* | -2
CN(C)S(=O)(=O)c1cccc(NC(=S)N/N=C/c2ccc(O)c(O)c2O)c1 | -20% | -1 | 16µM* | ? | -56*
S=C1NC(c2ccccc2)=NCN1c1ccc(Cl)cc1 | ? | -1 | ? | 11µM* | 3
O=C(NCCC1=CCCCC1)C1CCCN(S(=O)(=O)c2cccnc2)C1 (stereo not given) | 5% | 9 | -18% | 28% | 0
CCCCNc1nc(C)c(C(C)=O)cc1C#N | 20% | -4 | 11% | -2% | 0
CC1=CN2C(=N)/C(=C/c3ccco3)C(=O)N=C2S1 | 16µM* | -1 | ? | ? | -3
COc1ccc(CCN(C)CCCOc2ccc(S(=O)(=O)c3[nH]c4ccccc4c3C(C)C)cc2)cc1OC | 18µM* | . | . | 14µM* | 1
CN1CCN(C(c2ccccc2)c2ccccc2)CC1 | ? | . | 2% | -29% | -5
CCCCCn1c(N2CCN(c3cccc(Cl)c3)CC2)nc2c1c(=O)[nH]c(=O)n2C | -6% | -12 | 23µM* | ? | 0
COC(=O)c1cc(NC(=O)CN(c2ccccc2OC)S(=O)(=O)c2ccccc2)ccc1Cl | 0% | -7 | 23µM* | 14% | 1
Cc1csc(=Nc2ccc(S(=O)(=O)N3CCOCC3)cc2)n1Cc1ccco1 | 1% | -21 | 15µM* | ? | 2
COc1ccc(N2CCN(C(=O)c3sc4ncn(CC(=O)N5CCCCC5C)c(=O)c4c3C)CC2)cc1 (stereo not given) | 22µM* | 13 | ? | 43% | .
COc1ccc(CNC(=O)/C=C/c2ccco2)cc1OC | 7% | 3 | -9% | 11% | 1
Cc1nc(NC(=O)c2ccccc2)sc1-c1csc(NCc2ccccc2)n1 | -4% | -3 | 21µM* | 5% | 0
CN1CCN(c2ccc(CNS(=O)(=O)c3ccc(Cl)cc3)cc2)CC1 | -9% | 9 | -2% | 2% | 1
C#Cc1ccc([C@H]2C=C(C(=O)N3CCN(Cc4ccc5c(c4)OCO5)CC3)O[C@@H](OCC)[C@@H]2CCCO)cc1 | -7% | -4 | 18µM* | 6% | 1
Cc1[nH]nc2c1C(c1ccc(-c3ccccc3C#N)o1)C(C#N)=C(N)O2 (stereo not given) | ? | -3 | -13% | 8.9µM* | -24
CC(=O)OC/C=C(C)/C=C/C=C(C)/C=C/C1=C(C)CCCC1(C)C | 22% | . | . | -6% | 3
Cc1cccc2cc(C(c3nnnn3CC3CCCO3)N3CCc4ccccc4C3)c(=O)[nH]c12 (stereo not given) | 9% | 13 | -2% | ? | -44*
CN(Cc1ccc2ccccc2c1)C(=O)c1ccc(C(F)(F)F)cc1 | 0% | 0 | -3% | 5% | -1
C=CCC1(c2ccccc2)Oc2ccccc2-c2nc3cc(Cl)c(Cl)cc3nc21 (stereo not given) | ? | . | . | -24%[10 µM] | 0
Cc1cccc(CNc2ncncc2-c2cccc(C#N)c2)c1 | 6% | . | . | 28% | 0
